{"source": "the supplement of paper PMC6411743", "test_in_all_cases": "NP40-soluble protein abundance relative to vehicle (solubility fold change) (ratio); higher = more soluble protein in presence of AMP-PNP", "key": {"[1]": {"target": "T1, UniProt Q58A45|Q58A45-3", "T1 sequence (whole entry)": "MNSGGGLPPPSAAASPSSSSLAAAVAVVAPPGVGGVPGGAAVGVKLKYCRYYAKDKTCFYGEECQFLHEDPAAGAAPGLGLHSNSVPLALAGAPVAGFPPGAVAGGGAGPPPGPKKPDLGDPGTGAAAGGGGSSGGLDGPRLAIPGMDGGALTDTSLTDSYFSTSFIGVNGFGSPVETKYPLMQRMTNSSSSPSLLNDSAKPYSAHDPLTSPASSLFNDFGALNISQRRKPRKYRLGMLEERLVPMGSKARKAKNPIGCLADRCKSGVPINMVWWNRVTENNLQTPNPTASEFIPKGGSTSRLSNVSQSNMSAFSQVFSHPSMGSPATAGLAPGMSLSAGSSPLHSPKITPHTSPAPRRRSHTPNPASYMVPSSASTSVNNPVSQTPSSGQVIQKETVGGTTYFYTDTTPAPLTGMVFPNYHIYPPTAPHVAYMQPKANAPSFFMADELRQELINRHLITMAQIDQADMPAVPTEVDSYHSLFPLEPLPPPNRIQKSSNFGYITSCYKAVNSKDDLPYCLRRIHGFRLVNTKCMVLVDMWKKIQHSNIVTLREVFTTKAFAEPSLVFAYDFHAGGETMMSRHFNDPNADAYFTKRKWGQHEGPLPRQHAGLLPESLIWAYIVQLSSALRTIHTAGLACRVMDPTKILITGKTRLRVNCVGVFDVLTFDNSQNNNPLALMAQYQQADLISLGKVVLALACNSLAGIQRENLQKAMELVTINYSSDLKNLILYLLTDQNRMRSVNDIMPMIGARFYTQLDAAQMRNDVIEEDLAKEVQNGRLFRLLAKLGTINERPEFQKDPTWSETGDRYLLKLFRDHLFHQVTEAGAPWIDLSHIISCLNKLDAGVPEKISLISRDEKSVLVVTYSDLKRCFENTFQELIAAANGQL", "procedure,_shortened": "(§1)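 Each value is a fold change relative to the detergent-processed vehicle, calculated per replicate from vsn-normalised intensities. Jurkat crude lysate received eight concentrations (0.1 to 10 mM) for 10 min at room temperature and 3 min at 37 °C, then was solubilised in 0.8% NP40 with benzonase (60 min, 4 °C). The ultracentrifuged supernatant was TMT-labelled and run by LC-MS/MS in three independent experiments.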"}, "[2]": {"target": "T2, UniProt Q5SGD2|Q5SGD2-3", "T2 sequence (whole entry)": "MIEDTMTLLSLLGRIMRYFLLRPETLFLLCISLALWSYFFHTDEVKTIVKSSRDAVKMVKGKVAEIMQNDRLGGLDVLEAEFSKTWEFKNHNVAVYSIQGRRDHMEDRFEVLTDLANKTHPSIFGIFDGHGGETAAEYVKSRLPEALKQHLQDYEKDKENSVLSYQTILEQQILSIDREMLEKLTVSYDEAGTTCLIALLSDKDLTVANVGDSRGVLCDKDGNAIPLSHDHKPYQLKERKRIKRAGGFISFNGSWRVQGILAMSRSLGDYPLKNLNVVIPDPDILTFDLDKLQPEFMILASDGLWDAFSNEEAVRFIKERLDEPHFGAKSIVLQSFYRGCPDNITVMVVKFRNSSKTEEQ", "procedure,_shortened": "as §1"}, "[3]": {"target": "T3, UniProt Q6PJT7-2|Q6PJT7-3|Q6PJT7-5|Q6PJT7-9|Q6PJT7", "T3 sequence (whole entry)": "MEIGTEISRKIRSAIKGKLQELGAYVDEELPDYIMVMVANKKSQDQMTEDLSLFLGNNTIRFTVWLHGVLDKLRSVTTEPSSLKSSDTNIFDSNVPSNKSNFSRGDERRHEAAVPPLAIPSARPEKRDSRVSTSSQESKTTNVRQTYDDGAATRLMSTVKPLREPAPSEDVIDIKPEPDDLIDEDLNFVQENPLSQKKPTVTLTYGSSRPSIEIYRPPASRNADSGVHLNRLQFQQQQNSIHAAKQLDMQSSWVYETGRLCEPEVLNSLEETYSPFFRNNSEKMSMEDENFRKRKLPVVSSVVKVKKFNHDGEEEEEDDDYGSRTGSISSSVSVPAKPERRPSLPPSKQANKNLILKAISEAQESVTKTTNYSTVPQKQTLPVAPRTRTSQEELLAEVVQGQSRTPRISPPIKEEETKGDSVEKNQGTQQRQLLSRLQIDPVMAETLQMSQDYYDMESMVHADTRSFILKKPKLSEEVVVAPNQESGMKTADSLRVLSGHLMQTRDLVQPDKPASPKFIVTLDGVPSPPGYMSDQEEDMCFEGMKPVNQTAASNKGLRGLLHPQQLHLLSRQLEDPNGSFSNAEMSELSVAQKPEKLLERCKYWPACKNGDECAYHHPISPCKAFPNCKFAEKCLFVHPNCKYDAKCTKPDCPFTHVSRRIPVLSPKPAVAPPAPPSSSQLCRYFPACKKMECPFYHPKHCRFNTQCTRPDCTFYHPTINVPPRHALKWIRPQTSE", "procedure,_shortened": "as §1"}, "[4]": {"target": "T4, UniProt Q8N0Z3", "T4 sequence (whole entry)": "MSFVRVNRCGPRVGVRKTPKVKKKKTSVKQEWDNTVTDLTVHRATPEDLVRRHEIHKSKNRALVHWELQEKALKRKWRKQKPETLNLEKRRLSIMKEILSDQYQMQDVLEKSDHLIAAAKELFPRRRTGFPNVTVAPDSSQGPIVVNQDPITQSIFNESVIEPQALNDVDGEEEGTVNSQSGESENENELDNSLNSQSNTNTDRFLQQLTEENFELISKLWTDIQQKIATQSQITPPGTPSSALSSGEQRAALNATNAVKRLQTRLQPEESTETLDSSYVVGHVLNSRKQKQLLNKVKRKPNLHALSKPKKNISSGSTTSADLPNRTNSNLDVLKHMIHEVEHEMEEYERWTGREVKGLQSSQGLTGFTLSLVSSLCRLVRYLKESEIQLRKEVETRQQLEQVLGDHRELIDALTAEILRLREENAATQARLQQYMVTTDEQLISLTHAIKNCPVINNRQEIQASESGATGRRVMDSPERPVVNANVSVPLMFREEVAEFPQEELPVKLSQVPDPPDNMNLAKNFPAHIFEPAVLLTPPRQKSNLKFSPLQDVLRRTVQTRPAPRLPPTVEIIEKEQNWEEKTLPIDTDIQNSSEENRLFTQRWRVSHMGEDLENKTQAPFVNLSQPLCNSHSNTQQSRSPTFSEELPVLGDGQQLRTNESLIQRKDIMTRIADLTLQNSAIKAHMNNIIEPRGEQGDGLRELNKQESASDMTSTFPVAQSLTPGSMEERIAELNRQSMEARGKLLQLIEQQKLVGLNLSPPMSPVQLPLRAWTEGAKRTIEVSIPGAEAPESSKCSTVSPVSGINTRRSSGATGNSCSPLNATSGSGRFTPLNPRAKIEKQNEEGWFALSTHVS", "procedure,_shortened": "as §1"}, "[5]": {"target": "T5, UniProt Q92581-2|Q92581-3|Q92581", "T5 sequence (whole entry)": "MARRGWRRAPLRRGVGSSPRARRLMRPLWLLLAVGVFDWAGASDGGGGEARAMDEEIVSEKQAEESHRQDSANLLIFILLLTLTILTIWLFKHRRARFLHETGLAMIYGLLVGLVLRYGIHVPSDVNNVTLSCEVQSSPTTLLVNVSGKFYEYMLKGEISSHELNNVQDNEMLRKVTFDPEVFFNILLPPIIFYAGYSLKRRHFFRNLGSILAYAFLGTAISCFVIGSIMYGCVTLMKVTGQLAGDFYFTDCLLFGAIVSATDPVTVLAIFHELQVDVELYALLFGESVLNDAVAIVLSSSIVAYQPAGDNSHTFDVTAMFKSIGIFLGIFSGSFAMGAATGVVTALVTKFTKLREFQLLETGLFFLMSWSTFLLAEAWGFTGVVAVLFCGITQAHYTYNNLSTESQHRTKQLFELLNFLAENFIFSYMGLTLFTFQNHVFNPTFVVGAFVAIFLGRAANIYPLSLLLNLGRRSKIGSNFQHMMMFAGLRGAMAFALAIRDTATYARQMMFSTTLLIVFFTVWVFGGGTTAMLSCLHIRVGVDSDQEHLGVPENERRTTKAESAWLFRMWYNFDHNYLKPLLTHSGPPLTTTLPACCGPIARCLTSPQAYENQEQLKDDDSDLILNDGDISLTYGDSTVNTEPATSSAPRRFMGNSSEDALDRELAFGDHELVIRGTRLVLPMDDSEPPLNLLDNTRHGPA", "procedure,_shortened": "as §1"}}, "note": "± gives the standard deviation of the averaged measurements. Targets with the largest changes are over-represented here; the source holds about 6,200 in all.", "data": [{"smiles": "Nc1ncnc2c1ncn2[C@@H]1O[C@H](COP(=O)(O)OP(=O)(O)NP(=O)(O)O)[C@@H](O)[C@H]1O", "note": "[adenylyl imidodiphosphate]", "values": [{"measurement": "NP40-soluble protein abundance", "setting": "[1]; concentration: 1mM", "value": "1.032 ± 0.0089"}, {"measurement": "NP40-soluble protein abundance", "setting": "[1]; concentration: 2mM", "value": "1.02 ± 0.024"}, {"measurement": "NP40-soluble protein abundance", "setting": "[1]; concentration: 4mM", "value": "1.02 ± 0.03"}, {"measurement": "NP40-soluble protein abundance", "setting": "[1]; concentration: 6mM", "value": "0.999 ± 0.026"}, {"measurement": "NP40-soluble protein abundance", "setting": "[1]; concentration: 8mM", "value": "1.03 ± 0.022"}, {"measurement": "NP40-soluble protein abundance", "setting": "[1]; concentration: 10mM", "value": "1.01 ± 0.022"}, {"measurement": "NP40-soluble protein abundance", "setting": "[2]; concentration: 1mM", "value": "1.02 ± 0.029"}, {"measurement": "NP40-soluble protein abundance", "setting": "[2]; concentration: 2mM", "value": "1.03 ± 0.049"}, {"measurement": "NP40-soluble protein abundance", "setting": "[2]; concentration: 4mM", "value": "1 ± 0.019"}, {"measurement": "NP40-soluble protein abundance", "setting": "[2]; concentration: 6mM", "value": "1 ± 0.016"}, {"measurement": "NP40-soluble protein abundance", "setting": "[2]; concentration: 8mM", "value": "1.02 ± 0.06"}, {"measurement": "NP40-soluble protein abundance", "setting": "[2]; concentration: 10mM", "value": "1.006 ± 0.0075"}, {"measurement": "NP40-soluble protein abundance", "setting": "[3]; concentration: 1mM", "value": "1.04 ± 0.018"}, {"measurement": "NP40-soluble protein abundance", "setting": "[3]; concentration: 2mM", "value": "1.17 ± 0.082"}, {"measurement": "NP40-soluble protein abundance", "setting": "[3]; concentration: 4mM", "value": "1.2 ± 0.061"}, {"measurement": "NP40-soluble protein abundance", "setting": "[3]; concentration: 6mM", "value": "1.28 ± 0.14"}, {"measurement": "NP40-soluble protein abundance", "setting": "[3]; concentration: 8mM", "value": "1.29 ± 0.15"}, {"measurement": "NP40-soluble protein abundance", "setting": "[3]; concentration: 10mM", "value": "1.33 ± 0.13"}, {"measurement": "NP40-soluble protein abundance", "setting": "[4]; concentration: 1mM", "value": "0.943 ± 0.051"}, {"measurement": "NP40-soluble protein abundance", "setting": "[4]; concentration: 2mM", "value": "0.976 ± 0.024"}, {"measurement": "NP40-soluble protein abundance", "setting": "[4]; concentration: 4mM", "value": "0.959 ± 0.03"}, {"measurement": "NP40-soluble protein abundance", "setting": "[4]; concentration: 6mM", "value": "0.955 ± 0.027"}, {"measurement": "NP40-soluble protein abundance", "setting": "[4]; concentration: 8mM", "value": "0.957 ± 0.026"}, {"measurement": "NP40-soluble protein abundance", "setting": "[4]; concentration: 10mM", "value": "0.964 ± 0.02"}, {"measurement": "NP40-soluble protein abundance", "setting": "[5]; concentration: 1mM", "value": "0.999 ± 0.012"}, {"measurement": "NP40-soluble protein abundance", "setting": "[5]; concentration: 2mM", "value": "0.9876 ± 0.0034"}, {"measurement": "NP40-soluble protein abundance", "setting": "[5]; concentration: 4mM", "value": "0.957 ± 0.028"}, {"measurement": "NP40-soluble protein abundance", "setting": "[5]; concentration: 6mM", "value": "0.9812 ± 0.0025"}, {"measurement": "NP40-soluble protein abundance", "setting": "[5]; concentration: 8mM", "value": "0.979 ± 0.025"}, {"measurement": "NP40-soluble protein abundance", "setting": "[5]; concentration: 10mM", "value": "0.96 ± 0.026"}]}]}
